{"source": "ChEMBL document CHEMBL5606460", "about": "“ASAP - DENV-2 NS2B-NS3 protease fluorescence single point” (2024)", "target": "Genome polyprotein (dengue virus type 2) (UniProt P29990)", "key": {"[1]": {"conditions": "Thailand/16681/1984, Concentration 25.0 uM, Number of replicates 1.0"}}, "note": "Out of some 2,000 compounds screened, about 110 (5.5%) showed an effect of 50% or more. What follows is part of a selection rich in strong results, with near analogues and random picks from the rest."}
{"compound": "Nc1cccc2c(Cl)ccnc12", "values": [{"measurement": "inhibition", "setting": "Thailand/16681/1984, Concentration 49.95 uM, Number of replicates 2.0, Standard deviation 9.3539447807875 %", "value": 25.3, "unit": "%"}, {"measurement": "inhibition", "setting": "Thailand/16681/1984, Concentration 99.9 uM, Number of replicates 2.0, Standard deviation 4.02175613474424 %", "value": 68.2, "unit": "%"}]}
{"compound": "Nc1ccnc2c(Cl)cccc12", "values": [{"measurement": "inhibition", "setting": "Thailand/16681/1984, Concentration 49.95 uM, Number of replicates 2.0, Standard deviation 2.736837302484984 %", "value": -9.22, "unit": "%"}, {"measurement": "inhibition", "setting": "Thailand/16681/1984, Concentration 99.9 uM, Number of replicates 2.0, Standard deviation 4.13445849353631 %", "value": -8.19, "unit": "%"}]}
{"compound": "CNC(=O)c1cc(Cl)ccc1NS(=O)(=O)c1ccc(C(=O)N(C)C)cc1", "values": [{"measurement": "inhibition", "setting": "Thailand/16681/1984, Concentration 49.5 uM, Number of replicates 2.0, Standard deviation 0.43931539952348436 %", "value": -0.006, "unit": "%"}, {"measurement": "inhibition", "setting": "Thailand/16681/1984, Concentration 99.01 uM, Number of replicates 2.0, Standard deviation 1.0448066347124485 %", "value": 1.16, "unit": "%"}, {"measurement": "inhibition", "setting": "Thailand/16681/1984, Concentration 198.0 uM, Number of replicates 2.0, Standard deviation 2.436767925477247 %", "value": 5.4, "unit": "%"}]}
{"compound": "O=Cc1ccc(N2CCC(C(=O)N3CCN(c4ccc(F)cc4F)CC3)CC2)cc1", "values": [{"measurement": "inhibition", "setting": "[1]", "value": 11.4, "unit": "%"}]}
{"compound": "CNC(=O)C[C@H]1CCCN1S(=O)(=O)c1ccc(Oc2ccccc2Cl)cc1", "values": [{"measurement": "inhibition", "setting": "Thailand/16681/1984, Concentration 49.5 uM, Number of replicates 2.0, Standard deviation 0.32757728686835763 %", "value": -0.145, "unit": "%"}, {"measurement": "inhibition", "setting": "Thailand/16681/1984, Concentration 99.01 uM, Number of replicates 2.0, Standard deviation 1.5700018436077314 %", "value": 1.46, "unit": "%"}, {"measurement": "inhibition", "setting": "Thailand/16681/1984, Concentration 198.0 uM, Number of replicates 2.0, Standard deviation 0.26515981673573996 %", "value": 3.55, "unit": "%"}]}
{"compound": "O=C(c1cc(Cl)ccc1NS(=O)(=O)c1ccc(Oc2ccccc2Cl)cc1)N1CCC[C@@H]1CO", "values": [{"measurement": "inhibition", "setting": "Thailand/16681/1984, Concentration 49.5 uM, Number of replicates 2.0, Standard deviation 0.383564644131335 %", "value": 17.2, "unit": "%"}, {"measurement": "inhibition", "setting": "Thailand/16681/1984, Concentration 99.01 uM, Number of replicates 2.0, Standard deviation 0.18466388793957156 %", "value": 85.5, "unit": "%"}, {"measurement": "inhibition", "setting": "Thailand/16681/1984, Concentration 198.0 uM, Number of replicates 2.0, Standard deviation 0.022248141217142654 %", "value": 93.6, "unit": "%"}]}
{"compound": "CNC(=O)C[C@H]1CCCCN1S(=O)(=O)c1ccc(Oc2ccccc2Cl)cc1", "values": [{"measurement": "inhibition", "setting": "Thailand/16681/1984, Concentration 49.5 uM, Number of replicates 2.0, Standard deviation 0.6403061336392061 %", "value": -1.92, "unit": "%"}, {"measurement": "inhibition", "setting": "Thailand/16681/1984, Concentration 99.01 uM, Number of replicates 2.0, Standard deviation 0.5926288072768489 %", "value": -0.478, "unit": "%"}, {"measurement": "inhibition", "setting": "Thailand/16681/1984, Concentration 198.0 uM, Number of replicates 2.0, Standard deviation 0.4290957159902598 %", "value": 1.47, "unit": "%"}]}
{"compound": "O=C(c1cc(Cl)ccc1NS(=O)(=O)c1ccc(Oc2ccccc2Cl)cc1)N1CC[C@H](CO)C1", "values": [{"measurement": "inhibition", "setting": "Thailand/16681/1984, Concentration 49.5 uM, Number of replicates 2.0, Standard deviation 1.1631525408138252 %", "value": 2.87, "unit": "%"}, {"measurement": "inhibition", "setting": "Thailand/16681/1984, Concentration 99.01 uM, Number of replicates 2.0, Standard deviation 1.2459174873464263 %", "value": 43.6, "unit": "%"}, {"measurement": "inhibition", "setting": "Thailand/16681/1984, Concentration 198.0 uM, Number of replicates 2.0, Standard deviation 0.07742612093802895 %", "value": 97.8, "unit": "%"}]}
{"compound": "CC[C@H]1CCN(C(=O)c2cc(Cl)ccc2NS(=O)(=O)c2ccc(Oc3ccccc3Cl)cc2)C1", "values": [{"measurement": "inhibition", "setting": "Thailand/16681/1984, Concentration 49.5 uM, Number of replicates 2.0, Standard deviation 0.47789805764320614 %", "value": 46.7, "unit": "%"}, {"measurement": "inhibition", "setting": "Thailand/16681/1984, Concentration 99.01 uM, Number of replicates 2.0, Standard deviation 0.11836183761011393 %", "value": 61.8, "unit": "%"}, {"measurement": "inhibition", "setting": "Thailand/16681/1984, Concentration 198.0 uM, Number of replicates 2.0, Standard deviation 0.034704726588234404 %", "value": 73.4, "unit": "%"}]}
{"compound": "CNC(=O)[C@H]1CCN(S(=O)(=O)c2ccc(Oc3ccccc3Cl)cc2)C1", "values": [{"measurement": "inhibition", "setting": "Thailand/16681/1984, Concentration 49.5 uM, Number of replicates 2.0, Standard deviation 0.2326651022960228 %", "value": -2.7, "unit": "%"}, {"measurement": "inhibition", "setting": "Thailand/16681/1984, Concentration 99.01 uM, Number of replicates 2.0, Standard deviation 1.0727392899756494 %", "value": -1.81, "unit": "%"}, {"measurement": "inhibition", "setting": "Thailand/16681/1984, Concentration 198.0 uM, Number of replicates 2.0, Standard deviation 0.8124211767562954 %", "value": 0.204, "unit": "%"}]}
{"compound": "CNC(=O)[C@H]1CCCN(S(=O)(=O)c2ccc(Oc3ccccc3Cl)cc2)C1", "values": [{"measurement": "inhibition", "setting": "Thailand/16681/1984, Concentration 49.5 uM, Number of replicates 2.0, Standard deviation 1.3425926640552597 %", "value": -1.55, "unit": "%"}, {"measurement": "inhibition", "setting": "Thailand/16681/1984, Concentration 99.01 uM, Number of replicates 2.0, Standard deviation 1.1232771440198652 %", "value": 0.94, "unit": "%"}, {"measurement": "inhibition", "setting": "Thailand/16681/1984, Concentration 198.0 uM, Number of replicates 2.0, Standard deviation 1.8999403128335026 %", "value": 2.72, "unit": "%"}]}
{"compound": "O=Cc1ccc(N2CCC(C(=O)Nc3c(F)cc(F)cc3[N+](=O)[O-])CC2)cc1", "values": [{"measurement": "inhibition", "setting": "[1]", "value": 15.2, "unit": "%"}]}
{"compound": "Cc1cc(C(N)=O)c2cccc(Cl)c2n1", "values": [{"measurement": "inhibition", "setting": "Thailand/16681/1984, Concentration 49.95 uM, Number of replicates 2.0, Standard deviation 7.126306314460823 %", "value": -2.36, "unit": "%"}, {"measurement": "inhibition", "setting": "Thailand/16681/1984, Concentration 99.9 uM, Number of replicates 2.0, Standard deviation 6.288884680839078 %", "value": 0.295, "unit": "%"}]}
{"compound": "O=Cc1ccc(N2CCC(C(=O)N3CCN(C(=O)OCc4ccccc4)CC3)CC2)cc1", "values": [{"measurement": "inhibition", "setting": "[1]", "value": 11.5, "unit": "%"}]}
{"compound": "CC(C)COc1ccc(CNC(=O)C2CCN(c3ccc(C=O)cc3)CC2)cc1", "values": [{"measurement": "inhibition", "setting": "[1]", "value": 2.46, "unit": "%"}]}
{"compound": "COC(=O)c1c[nH]c(-c2ccccc2C(=O)Nc2cnn(C)c2)c1", "values": [{"measurement": "inhibition", "setting": "Thailand/16681/1984, Concentration 49.5 uM, Number of replicates 2.0, Standard deviation 4.6959836114984075 %", "value": -3.99, "unit": "%"}, {"measurement": "inhibition", "setting": "Thailand/16681/1984, Concentration 99.01 uM, Number of replicates 2.0, Standard deviation 3.634509710514387 %", "value": -4.57, "unit": "%"}, {"measurement": "inhibition", "setting": "Thailand/16681/1984, Concentration 198.0 uM, Number of replicates 2.0, Standard deviation 4.5675250537856 %", "value": -3.67, "unit": "%"}]}
{"compound": "CCCN(C[C@H](O)COc1ccccc1C(=O)CCc1ccccc1)C(=O)C1CCN(c2ccc(C=O)cc2)CC1", "values": [{"measurement": "inhibition", "setting": "[1]", "value": 15.7, "unit": "%"}]}
{"compound": "Cc1cc(CO)c2cccc(Cc3ccccc3C(=O)N3CCC(C(=O)O)CC3)c2n1", "values": [{"measurement": "inhibition", "setting": "Thailand/16681/1984, Concentration 49.95 uM, Number of replicates 2.0, Standard deviation 0.622352552136526 %", "value": 0.457, "unit": "%"}, {"measurement": "inhibition", "setting": "Thailand/16681/1984, Concentration 99.9 uM, Number of replicates 2.0, Standard deviation 0.7955477281018075 %", "value": 4.68, "unit": "%"}]}
{"compound": "Cc1cc(CO)c2cccc(Cc3ccccc3C(=O)N3CC[C@@H](CO)C3)c2n1", "values": [{"measurement": "inhibition", "setting": "Thailand/16681/1984, Concentration 49.95 uM, Number of replicates 2.0, Standard deviation 0.1537915321395842 %", "value": -0.863, "unit": "%"}, {"measurement": "inhibition", "setting": "Thailand/16681/1984, Concentration 99.9 uM, Number of replicates 2.0, Standard deviation 0.5490500301245094 %", "value": 3.93, "unit": "%"}]}
{"compound": "Cc1cc(CO)c2cccc(Cc3ccccc3C(=O)N3CCC(CN)CC3)c2n1", "values": [{"measurement": "inhibition", "setting": "Thailand/16681/1984, Concentration 49.95 uM, Number of replicates 2.0, Standard deviation 7.669453256982897 %", "value": 67, "unit": "%"}, {"measurement": "inhibition", "setting": "Thailand/16681/1984, Concentration 99.9 uM, Number of replicates 2.0, Standard deviation 4.997502207892192 %", "value": 86.3, "unit": "%"}]}
{"compound": "Cc1cc(CO)c2cccc(Cc3cccc(C(=O)N4CC[C@@H](CO)C4)c3)c2n1", "values": [{"measurement": "inhibition", "setting": "Thailand/16681/1984, Concentration 49.95 uM, Number of replicates 2.0, Standard deviation 1.5846275376108605 %", "value": 1.42, "unit": "%"}, {"measurement": "inhibition", "setting": "Thailand/16681/1984, Concentration 99.9 uM, Number of replicates 2.0, Standard deviation 0.9371220268229934 %", "value": 23.4, "unit": "%"}]}
{"compound": "Cc1cc(CO)c2cccc(Cc3cccc(C(=O)N4CCC(CN)CC4)c3)c2n1", "values": [{"measurement": "inhibition", "setting": "Thailand/16681/1984, Concentration 49.95 uM, Number of replicates 2.0, Standard deviation 0.03521723226612688 %", "value": 98.6, "unit": "%"}, {"measurement": "inhibition", "setting": "Thailand/16681/1984, Concentration 99.9 uM, Number of replicates 2.0, Standard deviation 0.007908771829372243 %", "value": 98.5, "unit": "%"}]}
{"compound": "Cc1cc(CO)c2cccc(Cc3cccc(C(=O)N4CCC(C(=O)O)CC4)c3)c2n1", "values": [{"measurement": "inhibition", "setting": "Thailand/16681/1984, Concentration 49.95 uM, Number of replicates 2.0, Standard deviation 0.11067239798039237 %", "value": -0.531, "unit": "%"}, {"measurement": "inhibition", "setting": "Thailand/16681/1984, Concentration 99.9 uM, Number of replicates 2.0, Standard deviation 0.04599367566818035 %", "value": 2.3, "unit": "%"}]}
